We go through eight molecules from PubChem BioAssay (NCI).

Assay in all cases: NCI-60 one-dose screen, 48 h (100 = growth as untreated, 0 = no growth, -100 = all killed)
Settings in all cases: 10 µM unless noted

For experiment [1], the system named is NCI-H23 lung.
Experiment [2] relates to NCI-H226 lung.
Experiment [3] concerns NCI-H322M lung.
For experiment [4], the system named is HOP-62 NSCLC.
In experiment [5] the test system is NCI-H460 lung.
Experiment [6] concerns HOP-92 NSCLC.
The subject of experiment [7] is NCI-H522 lung.
Experiment [8] has as its system A549/ATCC NSCLC.
The subject of experiment [9] is 786-0 renal.
In experiment [10] the test system is COLO 205 colon.
Experiment [11] concerns DU-145 prostate.
Experiment [12] relates to K-562 leukemia.
For experiment [13], the system named is MALME-3M melanoma.
For experiment [14], the system named is MDA-MB-231 breast.
Experiment [15] has as its system RXF 393 renal.
For experiment [16], the system named is SF-268 CNS.
Experiment [17] has as its system SF-295 CNS.
In experiment [18] the test system is SF-539 CNS.
The subject of experiment [19] is UACC-257 melanoma.
In experiment [20] the test system is M14 melanoma.

About 83,000 compounds went through this panel and 20% of them were active in at least one assay; those are over-represented in the sample as a whole.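 Step 1: grow cells in 96-well plates. Step 2: add test compound at a single concentration. Step 3: incubate 48 h. Step 4: record percent growth.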 Values without a mark were called inactive. The source made the active and inactive calls. Rule for the calls: active = growth percent below 10; inactive = the rest.

`COc1ccc(/C(C)=C(\c2ccc(Cl)cc2)c2ccc(OCCN3CCCCCC3)cc2)cc1`: the growth in experiment [1] was 51.3%; in [2], 60.6%; in experiment [3], 79.5%; in experiment [4], 48.4%; in [5], 32.3%; in experiment [6], 79.5%. Besides, the growth in experiment [7] was 51.5%; in experiment [8], 39.4%; in [9] it was 59.7%; in [10] it was 17.2%; in experiment [11] it was 70.1%; in experiment [12], 10.4%. Besides, the growth in [13] is 51.9%; in experiment [14], 57.4%; in experiment [15] it was 69.5%; in [16], 72.3%; in [17], 54.6%; in experiment [18], 56.8%. Also, the values for the growth in [19] and in experiment [20] were 58.3% and 60%, respectively.

Take `C=CC(=O)Nc1cc(Nc2nccc(-c3cn(C)c4ccccc34)n2)c(OC)cc1N(C)CCN(C)C`: the growth in experiment [1] is 8.43% (active); in experiment [2] it was -50.5% (active); in experiment [3], -5.77% (active); in experiment [4], -23.9% (active); in [5], -54.8% (active); in experiment [6], -15.8% (active). The growth in experiment [7] was -68.6% (active); in experiment [8], -43.5% (active); in experiment [9], -87.9% (active); in [10] it was -81.1% (active); in [11], 9.23% (active); in experiment [12], -40.1% (active). In addition, the growth was -82.4% (active) in [13]; -68.4% (active) in experiment [14]; -84.2% (active) in experiment [15]; -15.6% (active) in [16]; -41.4% (active) in experiment [17]; -90.7% (active) in [18]. Also, the values for the growth in experiment [19] and in experiment [20] were -79.1% (active) and -79.4% (active), respectively.

Regarding `CCc1cc2c(cc1N1CCC(N3CCOCC3)CC1)C(C)(C)c1[nH]c3cc(C#N)ccc3c1C2=O`, the growth in experiment [1] was 14.5%; in experiment [2], -35% (active); in experiment [3], -12.5% (active); in experiment [4], -61.7% (active); in experiment [5], 1.34% (active); in experiment [6] it was -10.9% (active). Further, the growth in experiment [7] is -38.5% (active); in experiment [8], 7.92% (active); in experiment [9] it was -45.7% (active); in experiment [10] it was -42.5% (active); in [11], 10.1%; in experiment [12], 2.08% (active). Also, the growth was -27.4% (active) in experiment [13]; -7.59% (active) in experiment [14]; -1.05% (active) in experiment [15]; -2.19% (active) in experiment [16]; -3.18% (active) in experiment [17]; -71.8% (active) in [18]. Besides, the growth was -20% (active) in experiment [19] and -26.1% (active) in experiment [20].

Consider `CC(C)NC[C@@H](C(=O)N1CCN(c2ncnc3c2[C@H](C)C[C@H]3O)CC1)c1ccc(Cl)cc1`, for which the growth was 58.7% in experiment [1]; 56.2% in [2]; 55.6% in experiment [3]; 54% in [4]; 29.3% in experiment [5]; 2.39% (active) in [6]. Moreover, the growth in [7] is 53%; in experiment [8] it was 38%; in experiment [9], 4.37% (active); in experiment [10], 20.2%; in experiment [11], 67.8%; in experiment [12], 64.7%. For the same molecule, the growth in experiment [13] was 60.1%; in [14], 87.6%; in [15], -24.8% (active); in experiment [16] it was 57.7%; in experiment [17], 19.9%; in experiment [18], 2.83% (active). The growth was 42.8% in [19] and 69.9% in experiment [20].

`CC(C)(C)c1ccc(Cn2cc(CSc3nc4ccccc4s3)nn2)cc1`: the growth in experiment [1] was 90.4%; in experiment [2] it was 83%; in experiment [3], 86.2%; in experiment [4] it was 87.6%; in experiment [5], 103%; in [6] it was 80.6%. Also, the growth in experiment [7] is 84.4%; in experiment [8], 83.5%; in [9], 96.2%; in [10], 102%; in [11], 115%; in experiment [12], 95.6%. Besides, the growth in [13] was 94%; in experiment [14] it was 86.2%; in experiment [15], 103%; in experiment [16], 95.3%; in experiment [17], 91%; in experiment [18] it was 101%. The growth in experiment [19] was 97.3%; in experiment [20], 97%.

For the molecule `O=C(c1c(F)ccc(NS(=O)(=O)N2CC[C@@H](F)C2)c1F)c1c[nH]c2ncc(-c3cnc(C4CC4)nc3)cc12`, the growth in experiment [1] is 58.6%; in experiment [2] it was 62.3%; in [3] it was 21.6%; in [4] it was 37.7%; in [5] it was 37.3%; in [6], 35.7%. For the same molecule, the growth was 32.5% in [7]; 33.8% in experiment [8]; 39.8% in [9]; 0.255% (active) in experiment [10]; 49.9% in [11]; 15.8% in experiment [12]. The growth is 0.406% (active) in [13]; 35.5% in [14]; 10% in experiment [15]; 49.4% in experiment [16]; 42.8% in [17]; 53.5% in [18]. Further, the values for the growth in experiment [19] and in experiment [20] were -21.3% (active) and -0.512% (active), respectively.

`COc1cc(NCCCN)c2ncccc2c1`: the growth is 70.8% in experiment [1]; 92.7% in [2]; 82.9% in experiment [3]; 79.4% in [4]; 74% in experiment [5]; 50.7% in experiment [6]. The growth is 84% in experiment [7]; 95.9% in experiment [8]; 95.7% in experiment [9]; 91.8% in [10]; 109% in [11]; 89.9% in [12]. Further, the growth in experiment [13] was 109%; in [14], 87.5%; in experiment [15], 93.6%; in [16] it was 90.7%; in experiment [17], 67.8%; in [18], 88.4%. Further, the growth in experiment [19] was 93.7%; in experiment [20], 75.9%.

For the molecule `Cn1cc(-c2[nH]c3cc(NC(=O)[C@H](N)C4CCCCC4)cc4c3c2C=NNC4=O)cn1`, the growth in experiment [1] was -12.7% (active); in experiment [2] it was 26.1%; in [3], 16.1%; in experiment [4] it was -11.3% (active); in experiment [5], 11.6%; in [6], -25.2% (active). For the same molecule, the growth is -66% (active) in experiment [7]; 14% in experiment [8]; -18.9% (active) in [9]; -78.4% (active) in experiment [10]; 30.5% in experiment [11]; -59.6% (active) in [12]. The growth in experiment [13] is -56.2% (active); in experiment [14], -67.7% (active); in [15], -85.1% (active); in experiment [16], -23.4% (active); in experiment [17], 16.8%; in [18] it was -84.8% (active). Also, the growth in experiment [19] was 21.1%; in [20] it was -17.6% (active).
